In PubChem BioAssay:

target: Follistatin (Homo sapiens) (UniProt P19883); assay: FST protein binding to printed compounds – biochemical, small-molecule microarray, 635/667 nm fluorescence, primary screen (AID 1132); details: 635 nm fluorescence, higher = more signal
Sequence (P19883 whole entry, looked up): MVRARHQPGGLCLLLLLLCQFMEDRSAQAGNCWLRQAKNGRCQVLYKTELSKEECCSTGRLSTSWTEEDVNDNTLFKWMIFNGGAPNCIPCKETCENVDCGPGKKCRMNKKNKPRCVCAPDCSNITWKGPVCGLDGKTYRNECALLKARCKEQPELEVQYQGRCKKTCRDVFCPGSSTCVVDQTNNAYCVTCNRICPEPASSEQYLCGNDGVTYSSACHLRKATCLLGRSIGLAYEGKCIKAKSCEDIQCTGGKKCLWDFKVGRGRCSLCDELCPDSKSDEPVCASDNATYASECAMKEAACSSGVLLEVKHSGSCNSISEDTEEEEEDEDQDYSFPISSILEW

SMILES	composite z-score
COc1ccc(C(O)C2C=CC3C(=O)N(Cc4ccccc4)C(=O)C3N2n2cnnc2)cc1OCc1ccccc1 (configuration not stated)	0.319
COC(=O)[C@@]1(Cc2ccc(OC)cc2)[C@H]2c3cc(C(=O)N4CCCC4)n(Cc4ccc(C)c(F)c4F)c3C[C@H]2CN1C(=O)c1ccccc1	0.884
CC(=O)NCCCC[C@@H]1NC(=O)[C@H]2C[C@@H](C(=O)NCCCCCCNC(=O)CS)[C@@H](c3ccc(O)cc3)N2C1=O	-0.409
COCCOC(=O)N1C(=O)[C@@]2(c3cc(C#CC4(O)CCCCCC4)ccc31)[C@H](c1ccc(OCCO)cc1)N1[C@H](c3ccccc3)[C@H](c3ccccc3)OC(=O)[C@H]1[C@@H]2C(=O)N1CCN(c2ncccn2)CC1	1.03
CCCCCN1CC=CC23O[C@@H]4/C=C\CCC(C)OC(=O)C4[C@H]2C(=O)N(C(C)CO)[C@@H]3C1=O (some centres not stated)	0.274
COc1ccc(C#Cc2ccc3c(c2)[C@]2(C(=O)N3)[C@H](C(=O)NC[C@H](O)c3ccccc3)[C@H]3C(=O)O[C@H](c4ccccc4)[C@H](c4ccccc4)N3[C@@H]2c2ccc(O)cc2)cc1	1.08
COc1ccc(C#Cc2ccc3c(c2)[C@]2(C(=O)N3)[C@H](c3ccccc3OCCO)N3[C@H](c4ccccc4)[C@H](c4ccccc4)OC(=O)[C@H]3[C@@H]2C(=O)Nc2nc3ccccc3s2)cc1	1.25
CN1C(=O)C2C=CC(C(O)c3ccco3)N(Nc3ccccc3)C2C1=O (configuration not stated)	0.861

target: Fibroblast growth factor 2 (Homo sapiens) (UniProt P09038); assay: basic fibroblast growth factor binding to printed compounds – biochemical, small-molecule microarray, 635/667 nm fluorescence, primary screen (AID 1133); details: FGF2, fluorescence 635/667, higher = more signal
Sequence (P09038 whole entry, looked up): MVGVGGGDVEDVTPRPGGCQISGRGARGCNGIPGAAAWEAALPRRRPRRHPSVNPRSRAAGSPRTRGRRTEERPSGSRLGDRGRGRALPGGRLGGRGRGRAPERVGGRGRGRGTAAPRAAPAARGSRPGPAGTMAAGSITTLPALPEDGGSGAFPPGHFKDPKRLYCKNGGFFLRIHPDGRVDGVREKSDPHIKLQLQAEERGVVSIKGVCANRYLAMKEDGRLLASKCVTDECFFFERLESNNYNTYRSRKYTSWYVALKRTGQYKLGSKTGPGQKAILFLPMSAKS

SMILES	composite z-score
COCCOC(=O)N1C(=O)[C@@]2(c3cc(C#CCC(C(=O)OC)C(=O)OC)ccc31)[C@H](c1ccccc1OCCO)N1[C@H](c3ccccc3)[C@H](c3ccccc3)OC(=O)[C@H]1[C@@H]2C(=O)N1CCN(c2ncccn2)CC1	1.46
C=CCC(OC(C)=O)[C@@H]1[C@@H](N(Cc2ccc(-c3ccccc3)cc2)C(=O)c2cccc3ccccc23)c2cc(OCCCO)ccc2N1C(=O)c1ccc(-c2ccccc2)cc1 (some centres not stated)	-0.0136
O=C(NCCO)C1=C[C@H](Oc2ccccc2I)[C@@H](O)[C@H](N(Cc2ccco2)C(=O)Cc2ccccc2)C1	0.58
C#C[C@H](O[Si](C#Cc1ccc(Oc2ccccc2)cc1)(C(C)C)C(C)C)c1ccccc1	0.137
CC1CC/C=C\[C@H]2OC34C=CCN(Cc5ccccc5)C(=O)[C@H]3N(CCCO)C(=O)[C@@H]4C2C(=O)O1 (some centres not stated)	-0.536
CCOC(=O)C[C@H]1[C@H](OC(=O)c2ccc(C(=O)c3ccccc3)cc2)[C@@H](NC(=O)c2ccccc2)c2cc(OCCCO)ccc2N1C(=O)Cc1ccc(OC)cc1	-0.358
CC(C)CNC(=O)[C@@]1(Cc2ccccc2I)c2ccccc2C(=O)N(C2CCCCC2)[C@H]1c1ccc(CO)cc1	0.99
Cc1ccc(S[C@]2(C(=O)NCCCN(C)C)CC(=O)N(Cc3ccccc3C(F)(F)F)[C@@H]2c2ccc(CO)cc2)cc1	-0.45
C=CC[C@]1(C(=O)NCCCOC)N=C(c2ccc(OCCCO)cc2)O[C@H]1c1ccccc1CN=[N+]=[N-]	0.564
Cc1ccc(S[C@]2(C(=O)NCCCN(C)C)CC(=O)N(Cc3cc(C(F)(F)F)cc(C(F)(F)F)c3)[C@@H]2c2ccc(CO)cc2)cc1	-1.33
CCCC[C@H]1OB(O)C[C@H]2C1=C(COC)Cn1c(=O)n(-c3ccccc3)c(=O)n12	-1.06
COc1ccc(/C=C/C=O)cc1	0.138
NC(=O)NCC#Cc1ccc2c(c1)[C@]1(C(=O)N2)[C@H](c2ccccc2OCCO)N2[C@H](c3ccccc3)[C@H](c3ccccc3)OC(=O)[C@H]2[C@@H]1C(=O)Nc1nc2ccccc2s1	0.244
C=CCC(OC(C)=O)[C@@H]1[C@@H](N(Cc2ccc(-c3ccccc3)cc2)C(=O)c2ccc(-c3ccccc3)cc2)c2cc(OCCCO)ccc2N1C(=O)Cc1ccc2ccccc2c1 (some centres not stated)	-0.275
Cc1ccc(N2C(=O)c3ccccc3[C@@H](C(=O)NC3CC3)[C@@H]2c2ccc(CO)cc2)nc1	0.392
COCCCNC(=O)[C@@]1(C)c2ccccc2C(=O)N(C(C)C)[C@H]1c1ccc(CO)cc1	0.802
COC(=O)[C@@]1(Cc2ccc(OC)cc2)[C@@H]2C(=CC(=O)[C@H]2CC(=O)C(=O)N2CCCC2)CN1C(=O)c1ccccc1	-0.322
C=C(COC)/C(=C/C[C@@H](OC(=O)c1ccncc1)c1ccc(CO)o1)c1cc(C(=O)OC)ccc1OC	1.92
NC(=O)NCC#Cc1ccc2c(c1)[C@]1(C(=O)N2)[C@H](C(=O)Nc2nc3ccccc3s2)[C@H]2C(=O)O[C@H](c3ccccc3)[C@H](c3ccccc3)N2[C@@H]1c1ccccc1OCCO	0.624
